According to ChEMBL document CHEMBL4513216, “Probing the Open Global Health Chemical Diversity Library for Multistage-Active Starting Points for Next-Generation Antimalarials” (ACS Infect Dis, 2020):
Out of some 69,000 compounds screened, about 8,600 (12%) showed an effect of 50% or more. For the sample, strong results were picked, then their nearest neighbours and some compounds at random.

System: Plasmodium berghei
Assay: Screen against P. berghei liver stage (PbLuc), transformed with Luciferase, at 10uM
Format: functional, HepG2
Details: tested at 10 uM

Which INHIBITION does the source give for `COCC1CCN(c2cc(C3CN(C)CCO3)nc(C)n2)CC1` (stereo not given) here?
Its INHIBITION is 23.9%.

With `COc1ccc(C(=O)NC2CC2)c(OC2CCN(CC3CC3)CC2)c1` as the molecule, how does the INHIBITION read?
Its INHIBITION is 26.7%.

`Cc1ccc2nc(C(=O)N3CCCC[C@]4(C)NC(=O)CCC[C@H]34)cn2c1` was tested. Which INHIBITION did it give?
The INHIBITION was -56.2%.

For `N#Cc1cccc(NC(=O)N[C@H](CO)c2ccccc2)c1`, which INHIBITION is on record?
Its INHIBITION is 18.5%.

Which INHIBITION does the source give for `O=C(NCc1csc(Br)c1)N1CCC(O)CC1` here?
Its INHIBITION is -0.822%.

Which INHIBITION does the source give for `CNC(=O)Cc1ccc(NC(=O)NCC(C)c2ncc(C)s2)cc1` (stereo not given) here?
The INHIBITION was 14.8%.

`CN1C(=O)C2(CCN(CC3CC3)CC2)c2ccccc21` was tested. Which INHIBITION did it give?
The INHIBITION was 30.7%.

Which INHIBITION does the source give for `CCCN1CCN(C(=O)c2scnc2C)CC1` here?
The INHIBITION was 11.1%.

`Cc1csc(C2CCCCN2C(=O)c2cn[nH]c2C)n1` (stereo not given) was tested. Which INHIBITION did it give?
Its INHIBITION is 11.6%.

How did the INHIBITION turn out when `Cc1cc(=O)n(CC(=O)Nc2ccc(Cl)cc2)nc1C` was run?
Its INHIBITION is 25%.

How did the INHIBITION turn out when `Cc1noc(C)c1CN(Cc1ccccc1)C(C)C` was run?
Its INHIBITION is 60.2%.

With `O[C@]12CCNC[C@H]1CN(c1nccc3ccccc13)CC2` as the molecule, how does the INHIBITION read?
The INHIBITION was 53.9%.

Which INHIBITION does the source give for `CCOCc1nc(-c2ccc(F)cc2Cl)n(C2CCN(C)CC2)n1` here?
Its INHIBITION is 8.51%.

How did the INHIBITION turn out when `O=C(c1cccnc1)N1CCCC2(CCN(c3ccsc3)C2=O)C1` (stereo not given) was run?
The INHIBITION was -33.7%.

`CC(NC(=O)c1cccs1)C(=O)Nc1cccnc1N1CCCCC1` (stereo not given) was tested. Which INHIBITION did it give?
Its INHIBITION is -36.3%.

With `COc1cc(N2CCC3(CCN(Cc4csc(C)n4)C3)CC2)ncn1` as the molecule, how does the INHIBITION read?
The INHIBITION was 55.7%.

How did the INHIBITION turn out when `CCN(C(=O)Cn1cc(NC(=O)C(C)(C)C)cn1)c1ccccc1` was run?
The INHIBITION was 7.65%.

For `OCC1CCCCN1Cc1cc(O)c2cccc(F)c2n1` (stereo not given), which INHIBITION is on record?
The INHIBITION was 27.6%.

For `CCc1ccccc1OC1CN(C(=O)CN(C)Cc2cccnc2)C1`, which INHIBITION is on record?
The INHIBITION was -76.5%.

With `CC1CCN(CC(O)CNc2ccccn2)CC1` (stereo not given) as the molecule, how does the INHIBITION read?
Its INHIBITION is 1.62%.

With `CC(O)CN(Cc1cccc(C(=O)N(C)C)c1)c1ccccc1` (stereo not given) as the molecule, how does the INHIBITION read?
The INHIBITION was 60.5%.

How did the INHIBITION turn out when `CC(C)NCc1nc(-c2ccc3c(c2)OCO3)c[nH]1` was run?
The INHIBITION was -40.5%.

With `CCOCC(=O)N1CCC(C(O)c2ccc(F)cc2)CC1` (stereo not given) as the molecule, how does the INHIBITION read?
The INHIBITION was -6.99%.

Which INHIBITION does the source give for `COc1ccc(-c2nc3c([nH]2)CCNC3)c(OC)c1OC` here?
The INHIBITION was 28.7%.

`COc1cc(CN2CCC3(CC(Nc4ccncn4)C3)C2)cc(OC)c1` (stereo not given) was tested. Which INHIBITION did it give?
Its INHIBITION is 44.1%.

With `COc1ccc(C2CCCN2c2nnc(C)s2)c(OC)c1` (stereo not given) as the molecule, how does the INHIBITION read?
The INHIBITION was 15.5%.

`CCCS(=O)(=O)N1CCCC(CCC(=O)N(C)CCc2ccccn2)C1` (stereo not given) was tested. Which INHIBITION did it give?
The INHIBITION was 27.6%.

With `CCCc1nc(CN2CCCN(Cc3nccn3C)CC2)no1` as the molecule, how does the INHIBITION read?
Its INHIBITION is 25.6%.

Which INHIBITION does the source give for `CO[C@@H]1CC[C@H]2[C@H]1OCCN2Cc1ccc(F)cc1` here?
Its INHIBITION is 25.3%.

Which INHIBITION does the source give for `COc1ccc(Cl)cc1S(=O)(=O)N1C[C@H]2CC[C@@H](C1)N(C)C2=O` here?
The INHIBITION was 48.9%.

How did the INHIBITION turn out when `CC(C)n1cnnc1C1CCCN(S(=O)(=O)c2c[nH]cn2)C1` (stereo not given) was run?
Its INHIBITION is 36.3%.

For `COCCCN1CCCN(C(C)c2nc(C3CC3)no2)CC1` (stereo not given), which INHIBITION is on record?
The INHIBITION was 54.9%.

`Cc1nc(CN2CCCC(c3cc(C(N)=O)[nH]n3)C2)oc1C` (stereo not given) was tested. Which INHIBITION did it give?
The INHIBITION was -0.113%.

`COc1ccc(-c2nnc(SC(C)C(=O)NC(C)(C)C)[nH]2)c(OC)c1` (stereo not given) was tested. Which INHIBITION did it give?
Its INHIBITION is 82.5%.

`COc1ccc(C(=O)NC2CC2)c(OC2CCN(C(C)CO)CC2)c1` (stereo not given) was tested. Which INHIBITION did it give?
Its INHIBITION is 76.6%.

With `CNC(=O)CN(C)C(=O)c1ccc(-c2nc(C)cs2)cc1` as the molecule, how does the INHIBITION read?
Its INHIBITION is 40.7%.

Which INHIBITION does the source give for `CC(C)NC(=O)N1CCN(Cc2ccccn2)CC2(CC(=O)N(C)C2)C1` (stereo not given) here?
Its INHIBITION is 42.4%.

How did the INHIBITION turn out when `COC1CCN(C(=O)Cc2csc(-c3ccc(F)cc3)n2)CC1` was run?
Its INHIBITION is -7.35%.

With `Cc1ccc(NC(=O)CCc2cnn(C)c2)cc1F` as the molecule, how does the INHIBITION read?
Its INHIBITION is 22.3%.

How did the INHIBITION turn out when `O=C(CCC1CCCO1)NCCCO` (stereo not given) was run?
Its INHIBITION is 51%.

For `CC(C)c1nc(C2CCCN2CCCc2nc3ccccc3o2)no1` (stereo not given), which INHIBITION is on record?
Its INHIBITION is 26.3%.

With `Cn1nc(C(=O)N2CCOCC2)cc1C(=O)Nc1ccc(Cl)cc1Cl` as the molecule, how does the INHIBITION read?
Its INHIBITION is -8.66%.

How did the INHIBITION turn out when `Cc1nnc(CCNC2CCN(c3ncnc4c(C)csc34)CC2)s1` was run?
Its INHIBITION is 61.8%.

`CN(C)C(=O)N[C@@H]1CN(Cc2ccc3c(c2)OCO3)[C@@H]2CCCO[C@@H]21` was tested. Which INHIBITION did it give?
Its INHIBITION is -15.5%.

For `Cn1cc(CN2CCc3c(COCC4CC4)cncc3C2)cn1`, which INHIBITION is on record?
Its INHIBITION is 7.15%.

With `CSCc1cc(F)ccc1CNC(=O)N1CCOCC1` as the molecule, how does the INHIBITION read?
Its INHIBITION is 13.1%.

Which INHIBITION does the source give for `CCOCC1CN(Cc2ccc3c(c2)OCO3)Cc2ncn(C)c21` (stereo not given) here?
The INHIBITION was 23.3%.

How did the INHIBITION turn out when `Cc1cnn(C2CCCN(C(=O)c3cn(-c4ccccc4)nc3C)C2)c1` (stereo not given) was run?
The INHIBITION was -42.3%.

For `CCCN(Cc1cnn(C)c1)S(=O)(=O)c1cccc(F)c1C#N`, which INHIBITION is on record?
The INHIBITION was -43.6%.

For `CCN(CC)C1CCN(C(=O)c2cc3cc(C)cc(C)c3nc2C)CC1`, which INHIBITION is on record?
Its INHIBITION is 1.05%.

Which INHIBITION does the source give for `COc1cn(CC(=O)N2CCC(c3ccccc3)CC2)c(C)cc1=O` here?
The INHIBITION was 12.4%.

Which INHIBITION does the source give for `CC(C)Cc1cc(C(=O)N2CCC(Cc3cnn(C)c3)C2)cc(O)n1` (stereo not given) here?
Its INHIBITION is 26.6%.

`O=C(CC(F)(F)F)Nc1cc(F)ccc1OCC1CCCO1` (stereo not given) was tested. Which INHIBITION did it give?
The INHIBITION was -6.14%.

`CC(C)c1cc(NCC2(CO)CCC2)ncn1` was tested. Which INHIBITION did it give?
The INHIBITION was 66.7%.

For `CNC(=O)CCCNCc1c(C)nn(C)c1N(C)C`, which INHIBITION is on record?
Its INHIBITION is 14.7%.

How did the INHIBITION turn out when `COCC1CN(C(=O)c2cccc(C)n2)Cc2nccn2C1` (stereo not given) was run?
Its INHIBITION is 24%.

How did the INHIBITION turn out when `COc1cccc2c1OCC(NCc1cnn(-c3ccccc3)c1)C2` (stereo not given) was run?
Its INHIBITION is 62.8%.

For `CC(C)c1nc(CN(C)C(=O)CCNC(=O)c2ccccc2F)no1`, which INHIBITION is on record?
The INHIBITION was 12.4%.

How did the INHIBITION turn out when `COCCN1CCCn2cnc(CNC3CCCC3)c2C1` was run?
Its INHIBITION is 55.5%.

With `O=C(NCc1ccoc1)c1ccc(C2CCCN2CC2CCOCC2)s1` (stereo not given) as the molecule, how does the INHIBITION read?
The INHIBITION was 22.7%.

Which INHIBITION does the source give for `COc1ccc(C)cc1NS(=O)(=O)c1ccc(CCNC(C)=O)s1` here?
Its INHIBITION is -1.04%.

For `CCN1CC2(CCNCC2)COc2ccccc2S1(=O)=O`, which INHIBITION is on record?
Its INHIBITION is -0.79%.

For `CCN(CCCc1ccccc1)CC1(C)Cc2c(N)nc(N)nc2O1` (stereo not given), which INHIBITION is on record?
The INHIBITION was 26.8%.

For `COc1cccc(CN2CCCC3(CCN(C(=O)c4ccco4)C3)C2)c1` (stereo not given), which INHIBITION is on record?
Its INHIBITION is 69.1%.

With `CN(C)c1ncccc1CNS(=O)(=O)c1ccc(F)c(F)c1` as the molecule, how does the INHIBITION read?
The INHIBITION was 11.2%.
